Source: PubChem BioAssay
aSyn UTR act – Activators working through SNCA 5'UTR binding (MLPCN); alpha-synuclein 5'UTR reporter, activators screen; actives 7.1% (n = 300,000); activity score, % (tested at 7.5 µM), hits read low; in the data active = activity score below about -60%
Active calls of the source: *. These entries were drawn from the full list.

SMILES	aSyn UTR act
COc1cccc(C(=O)c2cc3cc(Cl)ccc3[nH]2)c1	-147*
CC(=O)c1c(C)[nH]c(C2=NNC(=NC(C)(C)C)SC2)c1C	-97*
Cc1cc(C(=O)CSc2nnnn2C)c(C)n1Cc1ccco1	-109*
O=C(Nc1ccccc1)Nc1cccc2cccnc12	-178*
CN1CCN(c2nc(Nc3cccc(C(F)(F)F)c3)nc(N3CCOCC3)n2)CC1	-69*
COc1ccc(C(=O)CN2C(=O)c3ccccc3S2(=O)=O)cc1	101
Cc1cccc(C)c1NC(=O)COC(=O)c1cccc2c1C(=O)c1ccccc1C2=O	68
Cc1ccc(C(=O)Nc2cccc(-c3ccc(N4CCOCC4)nn3)c2)cc1C	-73*
C=CCn1c(C)cc(C2=NNC(=NC(C)(C)C)SC2)c1C	89
O=C(Nc1ccc(C(F)(F)F)cc1)c1ccc2ncsc2c1	-167*
O=C(NC(=S)Nc1ccccc1Br)c1ccc2c(c1)OCO2	-137*
O=C(NCCSc1ccccc1)c1ccc(CN2CCOCC2)cc1	-126*
CCC(=O)Nc1ccc(Cl)c(NC(=S)NC(=O)c2cc3ccccc3o2)c1	-95*
Cc1ccc(C(=O)CC(c2cccs2)S(=O)(=O)c2ccc(C)cc2)cc1 (stereo not drawn)	-118*
Cc1nc(C)c(-c2ccc(SCc3ccccc3C)nn2)s1	-97*
COc1ccc(-c2ccc(-c3noc(C(C)C)n3)c(OC)n2)cc1	-96*
O=C(Nc1cccc2cccnc12)c1ccc(Br)o1	-97*
N#Cc1ccccc1NC(=O)c1ccc2c(c1)OCCO2	-94*
CC1(C)CC(=O)C(C(=O)/C=C/c2ccco2)C(=O)C1	-73*
COc1ccc(-c2nc3ccc([N+](=O)[O-])cc3o2)cc1	-192*
NNC(=O)c1sc(-c2ccc(Cl)cc2)cc1N	-82*
O=C(Nc1sc2c(c1C(=O)NCc1ccco1)CCCC2)c1ccc2c(c1)OCO2	-187*
COc1cccc(OCc2cc(C(=O)N(C)CCOc3ccc(C)cc3)no2)c1	-133*
O=C(Nc1cccc(Cl)c1)N1CCc2ccccc2C1	-185*
NC(=O)c1ccccc1NC(=O)CCc1ccccc1	-113*
SMILES	aSyn UTR act
Cc1ccc2c(c1)COc1c3ccc(C(=O)NCC4CC4)cc3nn1-2	-177*
O=C(Nc1nc(-c2ccccc2)ns1)c1cccs1	-272*
COc1cc(C(=O)/C=C/c2cccnc2)ccc1O	-107*
CC(C)c1ccc(C2CC(c3ccc(Br)cc3)=NN2C(N)=S)cc1 (stereo not drawn)	-97*
C/C(=N\OC(=O)c1cccc(C)c1)c1sc(-c2ccccc2)nc1C	-147*
COc1cc2c(cc1NC(=O)COC(=O)C1CC(=O)N(Cc3ccco3)C1)oc1ccccc12 (stereo not drawn)	-145*
CCCCCC(=O)N[C@@H](c1ccccc1)[C@@H](O)C(=O)O[C@H]1C[C@@]2(O)[C@@H](OC(=O)c3ccccc3)C3[C@](C)(C(=O)[C@H](OC(C)=O)C(=C1C)C2(C)C)[C@@H](O)C[C@H]1OC[C@@]31OC(C)=O (stereo partly drawn)	87
Cc1cc(C)n(CCc2nc(-c3ccc(-c4ccccc4)cc3)cs2)n1	-71*
Cc1ccc2nc(-c3ccncc3)[nH]c2c1	-120*
COc1ccc(/C(C)=N/Nc2ccccc2Cl)c(O)c1	-102*
O=C(Nc1ccc2c(c1)OCO2)c1ccccc1	-120*
CC1(C)CNc2cc(N)ccc2S1	-74*
CC(=O)Nc1sc(N/N=C/c2ccc(N(C)C)cc2)nc1-c1ccc(C)cc1	-68*
Cc1ccc(-c2nc3ccccc3o2)cc1NC(=S)NC(=O)c1cccs1	-75*
Cc1csc2ncc(C(=O)Nc3ccc4c(c3)OCCO4)c(=O)n12	-169*
COc1ccc(C(=O)Nc2nc3ccccc3s2)c(OC)c1	79
Cc1ccc(-c2nc3sc4c(c3c(=O)n2N)CCCC4)cc1	-107*
CC(C)CN=CC1=C(O)c2ccccc2C1=O	-83*
O=C(c1ccccc1Oc1nnnn1-c1ccccc1)N1CCOCC1	-77*
c1ccc(-c2noc(CC3CCCCC3)n2)cc1	-169*
CCN1Cc2c(/C=C/c3ccccc3)nc3ccc(OC)cc3c2N(c2cccc(Cl)c2)C1	-66*
Cc1cnc(C(=O)Nc2ccc(N3CCOCC3)cc2)cn1	-73*
CN(C)Cc1c(C(=O)N/N=C/c2ccc(OCc3c(F)cccc3Cl)cc2)nnn1-c1nonc1N	-76*
O=C(Nc1ccc2c(c1)OCO2)c1ccc(Cl)nc1	-90*
N#C/C(=C(/O)CSc1ccccn1)c1nc2ccccc2s1	-62*
SMILES	aSyn UTR act
Cc1ccc(NC(=O)c2ccc(OC(=O)COc3ccc(Cl)cc3C)cc2)cc1	-79*
O=C(NC1=NCCS1)c1ccc(Br)s1	-171*
COc1ccc(C(=O)/C=C/c2cc(C(=O)O)cc3c2OCOC3)c(O)c1	-75*
O=C(Nc1ccc(N2CCCC2)cc1)c1cccc(Cl)c1Cl	-100*
Cc1nc(N)sc1N=Nc1ccccc1C(F)(F)F	-184*
Cc1cc(C(=O)COC(=O)c2ccc3c(c2)OCO3)c(C)n1Cc1cccs1	-65*
COc1ccc(C(CC(=O)c2ccccc2)S(=O)(=O)c2ccc(C)cc2)cc1 (stereo not drawn)	-186*
Cc1cccc(NC(=O)c2cc(-c3ccc(C)s3)nc3ccccc23)n1	-93*
O=C(Cc1c(Cl)cccc1Cl)OCc1ccccn1	-124*
Cc1ccc(/C(N)=N/OC(=O)c2cccc(F)c2)cc1	-262*
CCN(CC)c1ccc(/C=N/NC(=O)c2c(Cl)cnn2C)c(O)c1	90
